Screening results: PubChem BioAssay, several laboratories
Only some compounds are listed: those with a hit (about 11% of all), similar ones and a draw of the others.
Autophagy HCS: autophagy modulation, high-content screen | MEF GFP-LC3 puncta imaging; test concentration mostly 10 µM | actives 0.98% (n = 190,000) | calls only at 10 µM (by protocol) | AID 463193;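 active = percentage of spot-positive cells more than 3 SD above its plate mean, without a fluorescence outlier flag or 80% toxicity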;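 also: spot-positive cell cutoff set from DMSO-treated cells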
Insulin prom up: MIN6 insulin promoter up-regulation; z-score at 5 µM; actives 0.3% (n = 190,000); MIN6 insulin promoter-GFP reporter, high-content imaging; hits give high values;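 active = z-score above 3 at 5 µM with at least 500 cells counted in the well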
Insulin prom inh: TRM-6 insulin promoter activity inhibition; inhibition, % at 2 µM; actives 0.9% (n = 130,000); TRM-6 cells (human fetal islet line), insulin promoter-eGFP reporter, imaging; reporter expression induced with tamoxifen; AID 1273;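 active = inhibition above the mean plus 3 SD, with well images judged a real hit on visual review, cut at about 60% in these data, passing the limit was not always enough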
L major viab: inhibitors of Leishmania major promastigote growth; Leishmania major promastigotes, resazurin fluorescence viability; inhibition, % at 10 µM; actives 9% (n = 200,000); AID 1063; in the data active = inhibition above about 50%;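 also: promastigotes grown with compound for 44 hours at 28 °C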
WT yeast gro inh: growth inhibition of WT yeast, mitochondrial fusion screen. mitochondrial fusion phenotypic screen, WT strain. inhibition, % at 10 µM. actives 2.1% (n = 190,000); in the data active = inhibition above about 58%; tested in S. cerevisiae
* hit, by the source's call; i = inactive; . = no result shown; + = active, no number; ! = not active in a repeat.

SMILES	Autophagy HCS	Insulin prom up	Insulin prom inh	L major viab	WT yeast gro inh
Cc1ccc(OCc2nnc(SCc3ccc(C#N)cc3)n2-c2ccc(C)cc2)cc1	i	-0.66	-28	100*	46
COC(=O)c1ccc(CSc2nc3c(c(=O)n2-c2ccc(C)cc2)SCC3)o1	i	0.46	.	97*	15
Cc1ccc(S(=O)(=O)c2c(N)n(Cc3ccco3)c3nc4ccccc4nc23)cc1C	i	0.2	-41	91*	13
O=C(Nc1ccccc1)C1=C[C@@H](c2ccc(Br)cc2)C[C@@H](OCc2ccc(CO)cc2)O1	i	-0.13	.	56*	51
C=CCn1c(SCc2cc([N+](=O)[O-])cc3c2OCOC3)nc2cc(C(=O)O)ccc2c1=O	.	-0.13	.	.	.
COc1ccc(CNC(=O)CS(=O)CC(=O)O)cc1OC (centres undefined)	i	0	.	-9	-13
CCCCCn1c(SCCc2ccccc2)nc2c1c(=O)[nH]c(=O)n2C	i	-0.93	40	3	7
Cc1nonc1OCCNCCNc1ccc([N+](=O)[O-])cc1Cl	i	.	-79	87*	16
Cn1nc([N+](=O)[O-])c(C(C#N)c2ccccn2)c(Cl)c1=O (centres undefined)	i	0.15	7	100*	-15
CCOc1ccc(CNC(=O)c2ccc(Sc3ccc(C)cc3)c(NC(C)=O)c2)cc1	i	0.09	-48	94*	22
O=C1C(Nc2ccc(O)cc2)=C/C(=N/S(=O)(=O)c2cccs2)c2ccccc21	+	-4.4	.	100*	41
Brc1cccc(OCCOCCn2ccnc2)c1	i	.	-6	99*	4
CCN(CC)S(=O)(=O)c1cccc(NC(=O)c2cc(-c3cccs3)nn2-c2ccccc2)c1	i	-0.36	-4	98*	-8
Cc1nc2nc[nH]n2c(=O)c1CCOC(=O)c1c(F)cccc1F	i	-0.01	.	-6	-7
COCCn1c(C(=O)N2CCCC2)cc2c1C[C@H]1CN(C(=O)c3ccccc3)[C@@](Cc3ccc(F)cc3)(C(=O)OC)[C@@H]21	i	-0.7	18	17	-2
Fc1ccc(N/N=C/c2cccnc2)c(F)c1	i	0.79	50	22	14
Cc1cc(C)c2c(N)c3ccccc3nc2n1	i	-1	-83	101*	-1
CCOc1ccccc1NC(=O)C(NCCN(C)C)c1ccccc1 (centres undefined)	i	.	.	4	5
CCCc1cc(C(N)=O)c(NC(=O)c2cc(C)on2)s1	i	0.08	-81	55*	53
Cc1[nH]c2ccc3ncccc3c2c1C	i	0.46	39	56*	0
O=C(CSc1nnc(COc2ccccc2F)n1-c1ccccc1)NC1CCS(=O)(=O)C1 (centres undefined)	i	0.24	-27	70*	-4
Nc1ccccc1Nc1cc(-c2cccc(Cl)c2)nn1-c1ccccc1	i	0.38	-259	11	75*
CC1=CC(C)(C)N(C(=O)CCl)c2cc(C)ccc21	i	-0.05	.	2	-29
O=C(/C=C/c1ccco1)Oc1cccc2cccnc12	.	-0.09	.	.	.
CN(C)S(=O)(=O)c1ccc(N2CCCC2)c(C(=O)Nc2nc3ccccc3s2)c1	i	0.08	15	2	8
SMILES	Autophagy HCS	Insulin prom up	Insulin prom inh	L major viab	WT yeast gro inh
COc1ccccc1Nc1nc2c(s1)CCC2	i	0.6	.	47	4
O=C(Cc1ccc([N+](=O)[O-])cc1)c1ccc(O)cc1O	.	0.33	.	.	.
O=c1c2c(nc3nc(Cc4ccccc4)[nH]n13)CCC2	i	.	92*	-8	-14
Nc1ncc(Br)cc1S(=O)(=O)NCCC(=O)Nc1cccc(Cl)c1	i	-0.18	-25	64*	57
C/C(CCc1ccc2c(c1)OCO2)=N\NC(=S)NC(C)C	i	-0.59	-79	18	59*
O=C1CC(/C=C/c2cccnc2)=Nc2ccccc2N1	i	0.3	.	65*	0
O=S(=O)(NCC(c1ccco1)N1CCN(c2ccc(F)cc2)CC1)c1ccc(F)cc1 (centres undefined)	i	0.53	-48	75*	-5
O=C(Nc1ccc(F)cc1)c1nc[nH]c1C(=O)Nc1ccc([N+](=O)[O-])cc1	i	0.26	18	92*	11
Cc1[nH]nc2c1C(c1cc(Br)cs1)C(C#N)=C(N)O2 (centres undefined)	i	1.1	0	99*	17
O=C(O)/C=C/c1ccccc1Oc1ccc(Cl)cc1Cl	i	0.98	-173	-12	-2
CCOc1ccccc1NC(=O)c1cccc(NC(=O)CC(c2ccccc2)c2ccccc2)c1	i	.	6	22	21
Cn1c(N=Nc2ccc(N3CCOCC3)cc2)[n+](C)c2ccccc21	i	0.23	.	100*	71
COc1ccc(C2C(C(=O)Nc3ccc(OC)c(OC)c3)c3ccccc3C(=O)N2C)cc1 (centres undefined)	i	-0.42	.	8	-8
C/C(=N\NC(=O)C(=O)Nc1cccc(Cl)c1C)c1ccncc1	i	0.15	26	69*	-9
O=[N+]([O-])c1cccc(-c2ccc(/C=N/NC(=S)Nc3ccccc3)o2)c1	+	0.5	.	59*	33
O=[N+]([O-])c1ccc(N2CCN(C(=S)c3cccc([N+](=O)[O-])c3)CC2)cc1	.	-0.54	.	.	.
CCN(C(=O)CN1CCN(c2cccc(C(F)(F)F)c2)CC1)c1c(N)n(Cc2ccccc2)c(=O)[nH]c1=O	i	0.84	.	-4	-6
CCS(=O)(=O)N1CCN(Cc2nc3ccccc3c(=O)[nH]2)CC1	i	0.61	6	-4	3
Cn1c(=O)n(C)c2cc(NC(=O)c3cccc([N+](=O)[O-])c3)c(Br)cc21	i	0.39	.	60*	2
Cc1ccc(Nc2nnc(SCC(=O)Nc3ccccc3[N+](=O)[O-])s2)cc1	i	0.96	.	-4	-6
CCS(=O)(=O)N1Cc2ccccc2CC1C(=O)Nc1nc2ccc(C)cc2s1 (centres undefined)	i	0.05	-69	92*	43
O=C(COc1ccccc1/C=C1/NC(=O)NC1=O)Nc1ccccc1	i	0.1	11	-4	-11
CN(C)CCCN(Cc1ccccc1)C(=S)Nc1ccc(OC(F)F)cc1	i	-0.24	.	99*	1
CC1CCCN(c2c([N+](=O)[O-])cc(C(=O)O)cc2[N+](=O)[O-])C1 (centres undefined)	i	0.38	-21	-5	-3
COCCNC(=O)/C(C#N)=C1\N=C(N)c2ccccc21	i	-0.01	24	59*	0
C=CCOc1c(Cl)cc(C2NC(=O)NC(C)=C2C(=O)OC)cc1Cl (centres undefined)	i	0.16	25	9	-4
Cc1ccc(NC(=O)c2ccccc2N(C)S(=O)(=O)c2ccccc2)c(C)c1	i	0.41	-44	3	-7
